Measured values: PubChem BioAssay (NCATS)
Values joined by “and” are separate entries in the source; they are usually repeats but may differ in a detail not shown here. Identical values can stand only once. Values without a mark were called inactive. Records with an inconclusive call do not appear. Where a call stands in place of a potency, no number is given. Active and inactive are the calls of the source. Unless noted, calls follow the shape of the dose curve; as a rule, active = well fitted curve in the direction sought with a large enough effect; inconclusive = small, poorly fitted or top-dose-only effect, or another doubt; inactive = no such curve, though single readings can be large; an effect the other way counts as inactive or inconclusive.

Columns and labels:
CASKI = assay: Primary qHTS to identify gynecologic anti-cancer compounds using libraries of approved drugs and bioactive compounds (AID 1345084); settings: Gynecologic cancer cell panel viability, ATPlite luminescence, 48 h; series mostly up to 57.5 µM; also: nearly all actives have a fitted effect of over 55% in size
Procedure, shortened: (§1)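 Luminescence from the ATPlite ATP-monitoring reagent indicates viable cell number; lower signal means cytotoxicity. Cells received compound 16 h after seeding and were exposed for 48 h across five concentrations.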

Es-2 = assay: as above; settings: Gynecologic cancer cell panel viability, ATPlite luminescence, 48 h; series mostly up to 57.5 µM
Procedure, shortened: as §1

HeLa = assay: as above; settings: Gynecologic cancer cell panel viability, ATPlite luminescence, 48 h; series mostly up to 57.5 µM
Procedure, shortened: as §1

Hek293T = assay: as above; settings: Gynecologic cancer cell panel viability, ATPlite luminescence, 48 h, control line for the selectivity index; series mostly up to 57.5 µM
Procedure, shortened: as §1

JEG-3 = assay: as above; settings: Gynecologic cancer cell panel viability, ATPlite luminescence, 48 h; series mostly up to 57.5 µM
Procedure, shortened: as §1

OV90 = assay: as above; settings: Gynecologic cancer cell panel viability, ATPlite luminescence, 48 h; series mostly up to 57.5 µM
Procedure, shortened: as §1

PA-1 = assay: as above; settings: Gynecologic cancer cell panel viability, ATPlite luminescence, 48 h; series mostly up to 57.5 µM
Procedure, shortened: as §1

SKOV3 = assay: as above; settings: Gynecologic cancer cell panel viability, ATPlite luminescence, 48 h; series mostly up to 57.5 µM
Procedure, shortened: as §1

Tov-21-G = assay: as above; settings: Gynecologic cancer cell panel viability, ATPlite luminescence, 48 h; series mostly up to 57.5 µM
Procedure, shortened: as §1

Tov112D = assay: as above; settings: Gynecologic cancer cell panel viability, ATPlite luminescence, 48 h; series mostly up to 57.5 µM
Procedure, shortened: as §1

[1] = Drug repurposing screens with cells derived from glioblastoma tumor samples (AID 1345199); settings: GBM patient neurospheres viability, ATP luminescence, 48 h; also: nearly all actives have a fitted effect of over 40% in size; also: potency is read from the fitted curve at half-maximal effect
Procedure, shortened: (§2)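 Four patient lines of CD133+ GBM neurospheres were screened at several concentrations; hits were retested in those lines plus three slower-growing GBM lines, using 48-hour treatment and ATP-based viability.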

astro = assay: as above; settings: viability, ATP luminescence, 48 h; series mostly up to 45.9 µM
Procedure, shortened: as §2

[2] = biological target: Nuclear receptor subfamily 1 group I member 2 (Rattus norvegicus) (UniProt Q9R1A7); assay: qHTS assay for small molecule activators of the rat pregnane X receptor (rPXR) signaling pathway (AID 651751; call rule not given here); settings: rPXR reporter cells, luciferase (One-Glo), 24 h
Chain of Nuclear receptor subfamily 1 group I member 2 (Rattus norvegicus) (Q9R1A7 whole entry, looked up): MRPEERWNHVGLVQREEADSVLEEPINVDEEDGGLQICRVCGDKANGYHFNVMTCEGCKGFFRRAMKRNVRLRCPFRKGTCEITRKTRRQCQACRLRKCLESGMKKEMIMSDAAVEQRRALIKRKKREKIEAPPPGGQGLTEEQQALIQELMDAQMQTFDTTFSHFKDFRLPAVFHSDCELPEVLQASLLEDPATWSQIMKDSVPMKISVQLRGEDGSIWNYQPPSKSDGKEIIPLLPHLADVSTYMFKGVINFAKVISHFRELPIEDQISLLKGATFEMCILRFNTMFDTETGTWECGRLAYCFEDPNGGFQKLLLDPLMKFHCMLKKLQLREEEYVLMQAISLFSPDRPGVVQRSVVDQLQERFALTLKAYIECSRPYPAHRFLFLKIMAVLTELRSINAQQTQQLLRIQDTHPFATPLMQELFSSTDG

[3] = qHTS assay for small molecule activators of the human pregnane X receptor (PXR) signaling pathway (AID 720659; call rule not given here)
[4] = at 45.9 µM (top of the series), tumour line B
[5] = at 45.9 µM (top of the series), tumour line D
[6] = at 46 µM (top of the series), tumour line A
[7] = at 46.1 µM (top of the series), tumour line C

| Compound | Potency (CASKI) | Potency (Es-2) | Potency (HeLa) | Potency (Hek293T) | Potency (JEG-3) | Potency (OV90) | Potency (PA-1) | Potency (SKOV3) | Potency (Tov-21-G) | Potency (Tov112D) | activity, negative = cell killing [1, 4] | activity, negative = cell killing [1, 5] | activity, negative = cell killing [1, 6] | activity, negative = cell killing [1, 7] | Potency (astro) | Potency ([1]; tumour line A) | max response [2] | outcome [3] |
| --- | --- | --- | --- | --- | --- | --- | --- | --- | --- | --- | --- | --- | --- | --- | --- | --- | --- | --- |
| O=C1N=C(O)CN1/N=C/c1ccc(-c2ccc([N+](=O)[O-])cc2)o1 | inactive | inactive | inactive | inactive | inactive | inactive | inactive | inactive | inactive | inactive | -7.61% | 2.91% | -22.1% | -1.99% | inactive |  |  |  |
| Cc1cccc(C)c1NC(=O)CN(CC(=O)O)CC(=O)O | inactive | inactive | inactive | inactive | inactive | inactive | inactive | inactive | inactive | inactive | 1.75% | -3.71% | -11.4% | -3.39% | inactive |  |  |  |
| O=C1NC(=O)[C@@]2(CCOc3ccc(F)cc32)N1 | inactive | inactive | inactive | inactive | inactive | inactive | inactive | inactive | inactive | inactive | -4.87% | 4.44% | -16.6% | -0.68% | inactive |  |  |  |
| NC(=O)NNc1ccccc1 | inactive | inactive | inactive | inactive | inactive | inactive | inactive | inactive | inactive | inactive | -9.66% and -3.84% | -10.5% and 5.37% | -34.9% | -25.2% and -16.9% | inactive |  |  |  |
| CC(C)(C)C(=O)C(Oc1ccc(Cl)cc1)n1ccnc1 (stereo unspecified) | inactive | inactive | inactive | inactive | inactive | inactive | inactive | inactive | inactive | inactive | -7.03% | -26.6% |  | -0.0869% | inactive | 12.6 µM (active) |  |  |
| O=C1NS(=O)(=O)c2ccccc21 | inactive | inactive | inactive | inactive | inactive | inactive | inactive | inactive | inactive | inactive | -3.37% | -3.92% | -6.92% | -6.41% | inactive |  | -2.55% | inactive |
| O=c1cc[nH]c(=S)[nH]1 | inactive | inactive | inactive | inactive | inactive | inactive | inactive | inactive | inactive | inactive | -6.45% | -10.9% |  | -27.1% | inactive |  |  |  |
